Source: PubChem BioAssay (NCATS)
Results filed as inconclusive are left out. Where a call stands in place of a potency, no number is given. Calls of active or inactive are those of the source. Calls follow the shape of the full dose curve.

How the values were obtained:
[1] = Cytotoxicity counterscreen for inhibitors of SARS-CoV-2 cell entry (AID 1645845); also: nearly all actives have a fitted effect of over 50% in size
Method in brief: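 Counterscreen run in the same HEK293-ACE2 line as the pseudotyped-particle entry assay, without particles. Viability after 48 h at 37 C was read as ATP luminescence, scaled between cell-containing and cell-free wells.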

[2] = Primary qHTS to identify inhibitors of SARS-CoV-2 cell entry (AID 1645846); conditions: activity change, negative = inhibition: at 57.1 µM (top of the series) unless noted; also: nearly all actives have a fitted effect of over 45% in size
Method in brief: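 HEK293-ACE2 (Expi293F, stable hACE2), 1500 cells/well, o/n 37C; cpd 23 nL pin, 1 h; MLV-PP w/ SARS-CoV-2-S (Wuhan-Hu-1, Δ19 C-term); 48 h 37C; Bright-Glo luminescence; normalized vs S-PP and bald PP.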

Row | Structure (SMILES) | Potency [1] | Potency [2] | activity change, negative = inhibition [2]
1 | COc1cc(C(=O)NS(=O)(=O)c2ccccc2C)ccc1Cc1cn(C)c2ccc(NC(=O)OC3CCCC3)cc12 | inactive | inactive | –
2 | Nc1ncnc2nc[nH]c12 | inactive | inactive | –
3 | N[C@@H](Cc1cc(I)c(Oc2ccc(O)c(I)c2)c(I)c1)C(=O)O | inactive | inactive | –
4 | O=C1[C@@H]2[C@H]3CC[C@H](C3)[C@@H]2C(=O)N1CCCCN1CCN(c2ncccn2)CC1 | inactive | – | -0.993%
5 | C[C@H](CS)C(=O)N1CCC[C@H]1C(=O)O | inactive | inactive | –
6 | O=S(=O)(O)c1ccc2nc(-c3ccccc3)[nH]c2c1 | inactive | inactive | –
7 | COc1ccc2c(c1)c(CC(=O)OC/C=C(\C)CC/C=C(\C)CCC=C(C)C)c(C)n2C(=O)c1ccc(Cl)cc1 | inactive | inactive | –
8 | Oc1ccccc1 | inactive | inactive | –
9 | O=S(=O)(O)c1ccc(O)cc1 | inactive | – | 2.14%
10 | COc1ccc(C(=O)c2ccccc2)c(O)c1 | inactive | inactive | –
11 | CCCCCCCCCCCCSCCOCCO | inactive | inactive | –
12 | CCn1nc(C(=O)O)c(=O)c2cc3c(cc21)OCO3 | inactive | inactive | –
13 | COC(=O)C1=C(C)NC(C)=C(C(=O)OCCc2ccc(N3CCN(C(c4ccccc4)c4ccccc4)CC3)cc2)C1c1cccc([N+](=O)[O-])c1 (stereo not given) | inactive | – | -16.7%
14 | CC(C)(Oc1ccc(Cl)cc1)C(=O)OCCCOC(=O)C(C)(C)Oc1ccc(Cl)cc1 | inactive | – | -28.5%
15 | CC(=O)[C@H]1CC[C@H]2[C@@H]3C=CC4=CC(=O)CC[C@@]4(C)[C@@H]3CC[C@]12C | inactive | – | -10.8%
